Bioassay records deposited in PubChem BioAssay by National Center for Advancing Translational Sciences (NCATS).
HepG2 tox – counter-screen for TGF-b inhibitors: cytotoxicity in HepG2 cells. HepG2 CAGA-GFP viability, ATP luminescence, 18 h. Potency, µM (doses to about 46.1 µM), for inactives: at the top dose activity change, negative = cytotoxicity, hits mostly cytotoxic. 410,000 tested, 0.76% active. AID 588856; further: potency means the concentration at half of the fitted maximal effect
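HepG2 CAGA-GFP cells (1000/well, DMEM with 1% FBS) received compound, then TGF-beta at 500 pg/mL final, and were incubated 18 hours at 37 degrees C. Viability was read by CellTiter-Glo luminescence. Media-only wells were set as complete cell-killing and DMSO as no toxicity.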
TDP1 cell noCPT – qHTS for Inhibitors of human tyrosyl-DNA phosphodiesterase 1 (TDP1): qHTS in cells in absence of CPT; 420,000 tested, 15% active; DT40 Tdp1-/- hTDP1 cells, no CPT, ATP luminescence, 48 h; Potency, µM (series often up to 46.2 µM), for inactives: top-dose activity change, negative = growth inhibition, most hits filed as inhibitors; AID 686978, 2013; further: potency means the concentration at half of the fitted maximal effect; on the % scale 0 is the no-effect control and ±100 the full control effect; nearly all actives have a fitted effect of over 55% in size
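Growth of hTDP1-complemented DT40 Tdp1-knockout cells is measured by ATP luminescence after at least 48 hr compound exposure at 37 °C, with DMSO substituting for the 20 nM CPT used in the parallel screen.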
TGFb inhibitor – inhibitors of TGF-b signaling; HepG2 CAGA-GFP TGF-b/SMAD3 reporter, GFP fluorescence, 18 h; TGF-beta stimulated, 500 pg/mL final; Potency, µM (series often up to 46.1 µM), for the others: top-dose activity, negative = inhibition, usual class: inhibitors; 410,000 tested, 1.2% active; further: potency means the concentration at half of the fitted maximal effect; on the % scale 0 is the no-effect control and ±100 the full control effect; nearly all actives have a fitted effect of over 65% in size
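Per well, imaged GFP fluorescence of HEPG2 CAGA-GFP cells gives the signal; cells get compound, then TGF-beta (500 pg/mL final), 18 h at 37 degrees C; %Activity versus -TGF-beta and +DMSO controls.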
DT40 TDP1 CPT – growth inhibition of DT40 Tdp1-/-;hTDP1 cells with camptothecin (screen for TDP1 inhibitors). Potency, µM (series often up to 46.2 µM), for inactives: at the highest dose activity change, negative = growth inhibition, usual class: inhibitors. chicken DT40 Tdp1-/-;hTDP1 cells + 20 nM CPT, ATP luminescence, 48 h. 420,000 tested, 12% active. AID 686979; further: potency means the concentration at half of the fitted maximal effect; on the % scale 0 is the no-effect control and ±100 the full control effect; nearly all actives have a fitted effect of over 55% in size
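Chicken DT40 Tdp1-/- cells complemented with human TDP1, 400 cells/well, exposed to compounds plus 20 nM camptothecin for at least 48 h at 37 C; viability read as ATP content by CellTiter-Glo luminescence.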
TDP1 block – TDP1 (human) enzyme inhibition | Q9NUW8 | Potency, µM (titrated, usually from 130 µM), inactives show top-dose activity change, negative = inhibition, usual class: inhibitors | 350,000 tested, 0.28% active | recombinant TDP1, AlphaScreen DNA substrate cleavage; further: potency means the concentration at half of the fitted maximal effect; on the % scale 0 is the no-effect control and ±100 the full control effect; nearly all actives have a fitted effect of over 40% in size
Target sequence (Q9NUW8 whole entry, looked up): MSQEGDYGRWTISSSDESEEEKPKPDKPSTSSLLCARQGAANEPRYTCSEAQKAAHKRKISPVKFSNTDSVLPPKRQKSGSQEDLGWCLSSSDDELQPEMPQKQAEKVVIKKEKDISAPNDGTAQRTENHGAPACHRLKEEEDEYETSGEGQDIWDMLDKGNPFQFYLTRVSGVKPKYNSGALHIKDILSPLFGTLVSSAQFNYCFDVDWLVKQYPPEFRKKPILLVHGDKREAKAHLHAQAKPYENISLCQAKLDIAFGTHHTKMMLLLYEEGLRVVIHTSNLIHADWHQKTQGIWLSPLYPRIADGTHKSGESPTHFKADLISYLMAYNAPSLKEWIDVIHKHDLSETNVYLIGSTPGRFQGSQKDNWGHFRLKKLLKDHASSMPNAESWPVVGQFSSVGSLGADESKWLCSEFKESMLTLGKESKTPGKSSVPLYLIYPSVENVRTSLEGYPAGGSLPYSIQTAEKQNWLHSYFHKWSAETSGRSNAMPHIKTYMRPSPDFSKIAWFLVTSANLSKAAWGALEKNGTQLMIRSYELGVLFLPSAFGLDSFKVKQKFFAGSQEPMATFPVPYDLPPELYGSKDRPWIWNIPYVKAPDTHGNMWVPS
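Compounds were preincubated with Tdp1 (1 nM final) for 15 min at room temperature before substrate (15 nM final) started a 5 min reaction; beads (10 ug/ml final) were then added for 10 min before AlphaScreen detection.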
IL-1B inflam inh – blocks inflammasome-driven IL-1 beta release; THP-1 LPS/ATP IL-1B secretion, AlphaLISA, 16 h; hits give low values; 360,000 tested, 4.7% active; activity change, % at 57.5 µM; in the data active means activity change below about -50%; inconclusive means mostly about -30% to -49%; further: on the % scale 0 is the no-effect control and ±100 the full control effect
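THP-1 cells pretreated 1 hr with compounds (up to 57.5 uM final), then stimulated with LPS (250 ng/mL final) plus ATP (1.25 mM final); secreted IL-1B measured by AlphaLISA after 16 hr, decreased signal indicating inhibition.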
Numbers without * were called inactive; u = inconclusive; x = no result shown. Hits are enriched below; roughly 18% of the tested compounds scored in any of these assays. Unless noted, the call rests on the fitted dose curve; in most records, active means well fitted curve in the direction sought with a large enough effect; inconclusive means small, poorly fitted or top-dose-only effect, or another doubt; inactive means no such curve, though single readings can be large; an effect the other way counts as inactive or inconclusive.

SMILES	HepG2 tox	TDP1 cell noCPT	TGFb inhibitor	DT40 TDP1 CPT	TDP1 block	IL-1B inflam inh
CCOC(=O)C1Cn2c(nc3c(c2=O)C2(CCCC2)Cc2ccccc2-3)S1 (stereo not drawn)	-16.8%	u	-11.9%	u	1.0%	-0.1
CCc1ccc(NS(=O)(=O)c2ccc(C)c(C(=O)N3CCOCC3)c2)cc1	5.3%	11.0%	1.8%	-16.9%	-0.1%	18.3
COc1ccccc1C1SCCN1S(=O)(=O)c1cccc(C(F)(F)F)c1 (stereo not drawn)	-24.8%	15.8µM*	u	-4.5%	-1.1%	u
CCOC(=O)c1cnc(-n2nc(C)cc2C)nc1N(CC)CC	-22.3%	16.4µM*	0.0%	23.1µM*	4.5%	-4.8
CCC(O)c1ccccc1 (stereo not drawn)	x	-1.6%	x	-1.7%	8.9%	x
C=C1C(=O)C=C2CN(C(=O)c3ccccc3)[C@@](Cc3ccc(OC)cc3)(C(=O)OC)[C@@H]12	x	x	x	x	-3.9%	x
Cc1ccc(Nc2c(-c3c[nH]c4ccccc34)nc3cc(C)ccn23)cc1	-60.0%	23.1µM*	u	23.1µM*	10.0%	x
O=C(C(=Cc1ccccc1)c1ccccc1)c1ccccc1	-19.9%	u	u	u	x	u
CCOc1ccc(NC(=O)c2cc(C)nc3c2c(C)nn3-c2ccc(C)cc2)cc1	9.3%	-25.8%	22.1%	u	3.2%	x
Cc1ccc(/C=C/C(=O)c2ccccc2)cc1	x	u	u	u	2.0%	-66.8*
CCC/C=C(\CCC)C(NC(=O)c1ccccc1)c1ccc(C(=O)OC)cc1 (stereo not drawn)	x	x	x	x	0.9%	x
OCCCNc1ncnc2oc(-c3ccccc3)c(-c3ccccc3)c12	-74.5%	16.4µM*	u	u	x	-24.3
CC1CCN(S(=O)(=O)c2cc(C(=O)Nc3ccccn3)ccc2Br)CC1	-31.7%	u	-18.7%	u	4.1%	-7.3
COc1ccccc1/C=N/NC(=O)c1nnn(-c2nonc2N)c1-c1ccccc1	-22.8%	-14.5%	0.2%	-25.4%	x	2.6
Cc1ccc2oc(=O)c3cnn(CC(=O)N4CCN(c5cc(Cl)ccc5C)CC4)c3c2c1	-7.1%	16.4µM*	u	u	1.3%	x
O=[N+]([O-])c1ccc(O)c(C2CCCCC2)c1	-47.1%	u	u	u	x	u
CO[C@H]1CN(C)C(=O)c2ccc(NC(=O)c3ccc4c(c3)OCO4)cc2OC[C@H](C)N(CC2CC2)C[C@@H]1C	x	u	x	u	x	33.2
COc1ccc(Nc2nc(NCc3cccs3)nc3ccsc23)cc1OC	-30.1%	18.4µM*	u	25.9µM*	x	-87.1*
OC(c1cc(F)cc(Cl)c1)c1ncc(-c2cccc(C(F)(F)F)c2)[nH]1 (stereo not drawn)	-67.1%	13µM*	11.2µM*	16.4µM*	x	-7.8
Cc1[nH]c2ccccc2c1C(=O)C(C)OC(=O)c1ccc(Cl)nc1 (stereo not drawn)	-0.3%	u	0.6%	u	1.1%	-20.3
CC1CCN(C(=O)c2ccc3c(c2)N(Cc2ccccc2)C(=O)c2ccccc2S3(=O)=O)CC1	-2.6%	16.4µM*	x	u	5.8%	x
Cc1ccc(/C=N/NC(=S)N2CCOCC2)cc1	8.3%	-22.7%	u	-12.4%	8.5%	1.1
Cc1ccc(/C=C/C(=O)Nc2ccc3nc(N4CCC(C)CC4)cc(C)c3c2)cc1	-29.3%	3.66µM*	u	5.8µM*	0.0%	x
